# From PMC7862700, “An all-to-all approach to the identification of sequence-specific readers for epigenetic DNA modifications on cytosine”
# How the values were obtained:
# Experiment in all cases: DAPPL (digital affinity profiling via proximity ligation, sequencing); 10 mM Tris-HCl pH 7.5, 50 mM NaCl, 1 mM DTT, 4% glycerol, room temperature, 30 min; GST-TFs on glutathione beads, 16-mer random dsDNA library, 0.1% formaldehyde crosslink after washing; high values mean tight binding
# FLI1 = biological target: T1, FLI1 (Homo sapiens, UniProt Q01543 1-452); settings: protein: recombinant; tags: N-terminal GST; dsDNA, one strand shown
# T1 sequence: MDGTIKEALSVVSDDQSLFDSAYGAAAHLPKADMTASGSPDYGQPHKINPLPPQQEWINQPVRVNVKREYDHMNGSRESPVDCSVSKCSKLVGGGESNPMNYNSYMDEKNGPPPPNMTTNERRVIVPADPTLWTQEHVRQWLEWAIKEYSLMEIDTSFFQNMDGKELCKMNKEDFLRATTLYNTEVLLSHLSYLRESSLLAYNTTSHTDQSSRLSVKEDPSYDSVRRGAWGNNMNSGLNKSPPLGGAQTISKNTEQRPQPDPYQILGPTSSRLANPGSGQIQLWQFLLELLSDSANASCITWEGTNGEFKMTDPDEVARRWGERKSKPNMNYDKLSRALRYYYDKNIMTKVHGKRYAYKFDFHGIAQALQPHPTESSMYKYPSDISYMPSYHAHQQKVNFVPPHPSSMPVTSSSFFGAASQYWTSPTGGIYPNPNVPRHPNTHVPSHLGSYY
# Summary of the method: (§1)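 GST fusions of human transcription factors were expressed in yeast and captured with glutathione beads. Once given DNA barcodes and pooled alongside a tag-only sample, they were incubated for 30 min at room temperature with 200 nmole of a random double-stranded 16-mer DNA library in Tris/NaCl/DTT/glycerol buffer, then washed, crosslinked (0.1% formaldehyde), proximity-ligated, PCR-amplified and sequenced on an Illumina NextSeq500. The binding signal of each hexamer is its read frequency for a factor divided by its frequency for the tag-only sample.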
# ELK1 = biological target: T2, ELK1 (Homo sapiens, UniProt P19419 1-428); settings: protein: recombinant; tags: N-terminal GST; dsDNA, one strand shown
# T2 sequence: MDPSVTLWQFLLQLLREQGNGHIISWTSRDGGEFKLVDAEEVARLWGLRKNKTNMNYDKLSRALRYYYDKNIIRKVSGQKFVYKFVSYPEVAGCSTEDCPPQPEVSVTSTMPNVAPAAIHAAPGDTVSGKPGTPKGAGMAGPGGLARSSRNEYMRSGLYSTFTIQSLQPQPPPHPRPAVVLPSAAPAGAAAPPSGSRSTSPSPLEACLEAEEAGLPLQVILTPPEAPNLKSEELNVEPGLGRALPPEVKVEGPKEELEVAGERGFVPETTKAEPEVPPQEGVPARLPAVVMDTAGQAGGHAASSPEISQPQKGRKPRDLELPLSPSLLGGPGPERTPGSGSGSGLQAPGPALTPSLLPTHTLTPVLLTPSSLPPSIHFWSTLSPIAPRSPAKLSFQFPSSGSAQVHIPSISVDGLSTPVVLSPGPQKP
# Summary of the method: as §1
# GABPA = biological target: T3, GABPA (Homo sapiens, UniProt Q06546 1-454); settings: protein: recombinant; tags: N-terminal GST; dsDNA, one strand shown
# T3 sequence: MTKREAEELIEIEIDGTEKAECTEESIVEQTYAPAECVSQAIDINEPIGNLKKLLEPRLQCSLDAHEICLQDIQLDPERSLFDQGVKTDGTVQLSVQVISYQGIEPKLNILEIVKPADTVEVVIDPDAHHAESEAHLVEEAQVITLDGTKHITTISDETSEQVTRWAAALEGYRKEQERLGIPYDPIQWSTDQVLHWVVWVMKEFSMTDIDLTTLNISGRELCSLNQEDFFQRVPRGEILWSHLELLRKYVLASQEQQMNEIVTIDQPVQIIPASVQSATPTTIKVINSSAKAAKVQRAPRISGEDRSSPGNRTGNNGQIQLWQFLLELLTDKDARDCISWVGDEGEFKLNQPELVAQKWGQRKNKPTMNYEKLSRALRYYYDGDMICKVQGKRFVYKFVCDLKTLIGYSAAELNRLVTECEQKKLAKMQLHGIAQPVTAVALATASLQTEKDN
# Summary of the method: as §1
# ERG = biological target: T4, ERG (Homo sapiens, UniProt P11308 1-479); settings: protein: recombinant; tags: N-terminal GST; dsDNA, one strand shown
# T4 sequence: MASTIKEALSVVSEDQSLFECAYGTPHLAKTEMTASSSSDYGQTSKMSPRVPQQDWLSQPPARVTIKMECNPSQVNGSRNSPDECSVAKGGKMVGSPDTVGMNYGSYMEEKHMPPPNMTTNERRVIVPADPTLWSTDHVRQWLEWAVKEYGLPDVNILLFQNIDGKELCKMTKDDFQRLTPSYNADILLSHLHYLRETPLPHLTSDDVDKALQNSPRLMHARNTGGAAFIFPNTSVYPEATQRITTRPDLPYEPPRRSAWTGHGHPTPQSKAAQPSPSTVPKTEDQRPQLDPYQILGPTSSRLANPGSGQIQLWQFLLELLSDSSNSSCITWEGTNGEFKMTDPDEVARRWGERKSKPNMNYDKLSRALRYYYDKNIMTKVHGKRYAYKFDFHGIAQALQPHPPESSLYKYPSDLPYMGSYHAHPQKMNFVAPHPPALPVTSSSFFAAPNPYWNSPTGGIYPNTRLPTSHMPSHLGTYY
# Summary of the method: as §1
# ELF1 = ELF1 (Homo sapiens, UniProt P32519 1-619); settings: protein: recombinant; tags: N-terminal GST; dsDNA, one strand shown
# Summary of the method: as §1
# EHF = biological target: T5, EHF (Homo sapiens, UniProt Q9NZC4 1-300); settings: protein: recombinant; tags: N-terminal GST; dsDNA, one strand shown
# T5 sequence: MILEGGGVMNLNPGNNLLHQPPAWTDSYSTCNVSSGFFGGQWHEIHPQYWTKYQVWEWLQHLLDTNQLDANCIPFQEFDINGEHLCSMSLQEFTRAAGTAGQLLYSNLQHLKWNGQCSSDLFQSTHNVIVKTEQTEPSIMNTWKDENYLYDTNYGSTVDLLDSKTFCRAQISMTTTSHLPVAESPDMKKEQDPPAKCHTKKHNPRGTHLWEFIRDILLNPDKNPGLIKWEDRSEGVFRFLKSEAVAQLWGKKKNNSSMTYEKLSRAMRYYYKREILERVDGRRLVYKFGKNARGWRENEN
# Summary of the method: as §1
# SPI1 = SPI1 (Homo sapiens, UniProt P17947 1-270); settings: protein: recombinant; tags: N-terminal GST; dsDNA, one strand shown
# Summary of the method: as §1
# SPIB = SPIB (Homo sapiens, UniProt Q01892 1-262); settings: protein: recombinant; tags: N-terminal GST; dsDNA, one strand shown
# Summary of the method: as §1
# ELK3 = biological target: T6, ELK3 (Homo sapiens, UniProt P41970 1-407); settings: protein: recombinant; tags: N-terminal GST; dsDNA, one strand shown
# T6 sequence: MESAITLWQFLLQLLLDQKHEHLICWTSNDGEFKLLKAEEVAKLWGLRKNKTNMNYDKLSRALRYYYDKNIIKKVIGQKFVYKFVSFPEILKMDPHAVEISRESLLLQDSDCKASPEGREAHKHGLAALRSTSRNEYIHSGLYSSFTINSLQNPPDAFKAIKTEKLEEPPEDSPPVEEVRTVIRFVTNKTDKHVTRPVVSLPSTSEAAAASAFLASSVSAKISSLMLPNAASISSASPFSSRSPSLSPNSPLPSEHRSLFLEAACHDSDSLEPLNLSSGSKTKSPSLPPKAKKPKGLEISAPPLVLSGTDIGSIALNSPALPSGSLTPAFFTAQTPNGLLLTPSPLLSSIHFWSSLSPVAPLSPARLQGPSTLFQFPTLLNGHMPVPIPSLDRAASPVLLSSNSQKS
# Summary of the method: as §1
# FEV = biological target: T7, FEV (Homo sapiens, UniProt Q99581 1-238); settings: protein: recombinant; tags: N-terminal GST; dsDNA, one strand shown
# T7 sequence: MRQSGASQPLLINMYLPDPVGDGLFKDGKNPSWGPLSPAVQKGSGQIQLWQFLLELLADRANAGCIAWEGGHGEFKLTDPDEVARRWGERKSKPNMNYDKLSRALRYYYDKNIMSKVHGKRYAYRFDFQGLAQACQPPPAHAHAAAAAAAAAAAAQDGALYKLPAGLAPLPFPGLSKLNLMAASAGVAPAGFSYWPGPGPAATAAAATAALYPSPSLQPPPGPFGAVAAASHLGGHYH
# Summary of the method: as §1
# ETV5 = ETV5 (Homo sapiens, UniProt P41161 1-510); settings: protein: recombinant; tags: N-terminal GST; dsDNA, one strand shown
# Summary of the method: as §1
# HSF1 = HSF1 (Homo sapiens, UniProt Q00613 1-529); settings: protein: recombinant; tags: N-terminal GST; chain copies: 3; dsDNA, one strand shown
# Summary of the method: as §1
# SPIC = biological target: T8, SPIC (Homo sapiens, UniProt Q8N5J4 1-248); settings: protein: recombinant; tags: N-terminal GST; dsDNA, one strand shown
# T8 sequence: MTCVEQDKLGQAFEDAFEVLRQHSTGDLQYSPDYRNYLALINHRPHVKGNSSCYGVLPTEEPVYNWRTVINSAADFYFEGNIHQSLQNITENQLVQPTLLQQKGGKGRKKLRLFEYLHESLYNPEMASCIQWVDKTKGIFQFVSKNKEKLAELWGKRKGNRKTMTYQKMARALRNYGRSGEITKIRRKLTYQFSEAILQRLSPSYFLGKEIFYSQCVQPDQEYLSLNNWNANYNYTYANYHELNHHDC
# Summary of the method: as §1
# ELF4 = ELF4 (Homo sapiens, UniProt Q99607 1-663); settings: protein: recombinant; tags: N-terminal GST; dsDNA, one strand shown
# Summary of the method: as §1
# ELK4 = biological target: T9, ELK4 (Homo sapiens, UniProt P28324-2 1-405); settings: protein: recombinant; tags: N-terminal GST; dsDNA, one strand shown
# T9 sequence: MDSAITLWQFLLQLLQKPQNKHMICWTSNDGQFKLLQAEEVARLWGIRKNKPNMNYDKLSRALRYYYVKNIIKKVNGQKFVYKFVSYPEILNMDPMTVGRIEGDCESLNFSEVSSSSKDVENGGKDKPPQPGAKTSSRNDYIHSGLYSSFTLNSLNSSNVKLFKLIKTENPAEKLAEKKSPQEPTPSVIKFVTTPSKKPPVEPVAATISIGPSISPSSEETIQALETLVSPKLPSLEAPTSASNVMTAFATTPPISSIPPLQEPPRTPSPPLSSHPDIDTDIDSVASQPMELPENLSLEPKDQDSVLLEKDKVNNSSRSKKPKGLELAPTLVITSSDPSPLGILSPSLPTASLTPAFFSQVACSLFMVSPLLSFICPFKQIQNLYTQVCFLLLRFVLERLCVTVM
# Summary of the method: as §1
# ETV2 = biological target: T10, ETV2 (Homo sapiens, UniProt O00321 1-342); settings: protein: recombinant; tags: N-terminal GST; dsDNA, one strand shown
# T10 sequence: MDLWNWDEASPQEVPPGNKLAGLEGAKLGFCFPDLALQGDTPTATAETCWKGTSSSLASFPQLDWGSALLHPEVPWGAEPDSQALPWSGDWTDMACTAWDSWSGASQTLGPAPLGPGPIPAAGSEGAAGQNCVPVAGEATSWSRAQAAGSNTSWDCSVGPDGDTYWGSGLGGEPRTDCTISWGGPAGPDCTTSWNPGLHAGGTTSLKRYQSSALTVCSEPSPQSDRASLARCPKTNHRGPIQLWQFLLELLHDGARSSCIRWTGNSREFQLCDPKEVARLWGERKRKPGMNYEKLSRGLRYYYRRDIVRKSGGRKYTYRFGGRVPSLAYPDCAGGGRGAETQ
# Summary of the method: as §1
# ELF3 = biological target: T11, ELF3 (Homo sapiens, UniProt P78545 1-371); settings: protein: recombinant; tags: N-terminal GST; dsDNA, one strand shown
# T11 sequence: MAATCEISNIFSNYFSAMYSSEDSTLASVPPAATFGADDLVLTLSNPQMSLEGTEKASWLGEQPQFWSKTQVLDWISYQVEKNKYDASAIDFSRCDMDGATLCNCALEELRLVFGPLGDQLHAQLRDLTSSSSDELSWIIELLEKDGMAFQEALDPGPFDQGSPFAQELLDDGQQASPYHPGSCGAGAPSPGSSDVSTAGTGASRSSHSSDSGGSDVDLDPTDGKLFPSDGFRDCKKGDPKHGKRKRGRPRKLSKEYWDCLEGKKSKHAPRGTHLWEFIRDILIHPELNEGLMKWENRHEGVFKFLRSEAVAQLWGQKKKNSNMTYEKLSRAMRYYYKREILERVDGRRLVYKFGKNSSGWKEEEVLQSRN
# Summary of the method: as §1
# CRX = CRX (Homo sapiens, UniProt O43186 1-299); settings: protein: recombinant; tags: N-terminal GST; dsDNA, one strand shown
# Summary of the method: as §1
# ETV1 = ETV1 (Homo sapiens, UniProt P50549 1-477); settings: protein: recombinant; tags: N-terminal GST; dsDNA, one strand shown
# Summary of the method: as §1
# Sequence of ETV1 (P50549 whole entry): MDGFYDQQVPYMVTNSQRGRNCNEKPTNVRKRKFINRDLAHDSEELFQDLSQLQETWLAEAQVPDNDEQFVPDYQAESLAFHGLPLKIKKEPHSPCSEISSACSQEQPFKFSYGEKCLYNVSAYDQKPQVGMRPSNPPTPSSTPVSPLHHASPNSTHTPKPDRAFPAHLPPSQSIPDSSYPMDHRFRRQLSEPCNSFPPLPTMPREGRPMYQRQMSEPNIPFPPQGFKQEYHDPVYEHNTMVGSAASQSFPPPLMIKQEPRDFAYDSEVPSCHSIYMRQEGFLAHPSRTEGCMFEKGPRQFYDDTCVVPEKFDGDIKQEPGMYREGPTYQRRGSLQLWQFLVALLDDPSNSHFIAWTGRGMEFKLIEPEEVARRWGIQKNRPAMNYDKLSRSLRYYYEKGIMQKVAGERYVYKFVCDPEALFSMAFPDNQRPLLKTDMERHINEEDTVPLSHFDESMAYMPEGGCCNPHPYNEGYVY
# Sequence of CRX (O43186 whole entry): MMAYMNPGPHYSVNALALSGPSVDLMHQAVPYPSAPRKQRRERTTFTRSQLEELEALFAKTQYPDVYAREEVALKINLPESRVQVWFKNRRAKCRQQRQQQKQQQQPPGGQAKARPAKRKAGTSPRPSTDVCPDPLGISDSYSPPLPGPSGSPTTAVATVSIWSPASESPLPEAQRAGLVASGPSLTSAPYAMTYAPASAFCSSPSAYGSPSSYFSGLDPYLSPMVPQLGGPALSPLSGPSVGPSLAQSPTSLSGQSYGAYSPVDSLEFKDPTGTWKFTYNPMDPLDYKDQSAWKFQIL
# Sequence of ELF4 (Q99607 whole entry): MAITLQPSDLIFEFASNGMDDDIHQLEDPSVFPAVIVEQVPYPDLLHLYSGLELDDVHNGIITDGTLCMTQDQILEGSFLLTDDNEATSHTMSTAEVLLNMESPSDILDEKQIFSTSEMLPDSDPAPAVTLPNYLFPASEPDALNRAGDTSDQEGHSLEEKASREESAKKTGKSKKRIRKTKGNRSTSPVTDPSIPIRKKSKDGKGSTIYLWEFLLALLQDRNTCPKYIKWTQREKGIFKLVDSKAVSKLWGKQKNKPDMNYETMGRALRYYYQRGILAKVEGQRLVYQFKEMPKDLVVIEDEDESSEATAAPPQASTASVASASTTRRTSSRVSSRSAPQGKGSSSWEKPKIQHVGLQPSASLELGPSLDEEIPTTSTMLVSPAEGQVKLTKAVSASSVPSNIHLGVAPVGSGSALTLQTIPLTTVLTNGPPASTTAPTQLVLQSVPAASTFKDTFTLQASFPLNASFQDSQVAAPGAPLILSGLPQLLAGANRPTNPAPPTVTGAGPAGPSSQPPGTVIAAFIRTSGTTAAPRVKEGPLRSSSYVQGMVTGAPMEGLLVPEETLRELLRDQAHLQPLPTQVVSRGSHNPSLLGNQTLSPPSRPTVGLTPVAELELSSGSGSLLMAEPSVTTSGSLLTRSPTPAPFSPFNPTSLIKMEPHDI
# Sequence of SPIB (Q01892 whole entry): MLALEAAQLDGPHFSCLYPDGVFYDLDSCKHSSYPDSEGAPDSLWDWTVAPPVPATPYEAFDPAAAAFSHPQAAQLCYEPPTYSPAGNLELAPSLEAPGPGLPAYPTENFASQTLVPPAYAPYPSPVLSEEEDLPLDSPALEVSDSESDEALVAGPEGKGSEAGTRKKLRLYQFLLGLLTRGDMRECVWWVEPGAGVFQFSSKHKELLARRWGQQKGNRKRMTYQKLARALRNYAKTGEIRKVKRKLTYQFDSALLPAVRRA
# Sequence of HSF1 (Q00613 whole entry): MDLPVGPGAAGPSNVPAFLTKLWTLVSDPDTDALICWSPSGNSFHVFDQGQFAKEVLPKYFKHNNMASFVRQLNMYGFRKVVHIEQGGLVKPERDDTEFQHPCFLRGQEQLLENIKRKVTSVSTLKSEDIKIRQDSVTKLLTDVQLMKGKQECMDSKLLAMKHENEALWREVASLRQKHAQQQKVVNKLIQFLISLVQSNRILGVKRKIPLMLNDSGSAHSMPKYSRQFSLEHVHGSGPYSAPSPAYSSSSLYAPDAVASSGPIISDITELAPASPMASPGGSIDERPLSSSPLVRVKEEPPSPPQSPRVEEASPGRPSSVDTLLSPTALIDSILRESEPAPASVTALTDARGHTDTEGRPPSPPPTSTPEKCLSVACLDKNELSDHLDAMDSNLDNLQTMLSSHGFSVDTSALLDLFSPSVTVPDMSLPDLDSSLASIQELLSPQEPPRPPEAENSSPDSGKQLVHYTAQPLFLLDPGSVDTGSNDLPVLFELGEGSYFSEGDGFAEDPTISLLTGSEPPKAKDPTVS
# Sequence of ELF1 (P32519 whole entry): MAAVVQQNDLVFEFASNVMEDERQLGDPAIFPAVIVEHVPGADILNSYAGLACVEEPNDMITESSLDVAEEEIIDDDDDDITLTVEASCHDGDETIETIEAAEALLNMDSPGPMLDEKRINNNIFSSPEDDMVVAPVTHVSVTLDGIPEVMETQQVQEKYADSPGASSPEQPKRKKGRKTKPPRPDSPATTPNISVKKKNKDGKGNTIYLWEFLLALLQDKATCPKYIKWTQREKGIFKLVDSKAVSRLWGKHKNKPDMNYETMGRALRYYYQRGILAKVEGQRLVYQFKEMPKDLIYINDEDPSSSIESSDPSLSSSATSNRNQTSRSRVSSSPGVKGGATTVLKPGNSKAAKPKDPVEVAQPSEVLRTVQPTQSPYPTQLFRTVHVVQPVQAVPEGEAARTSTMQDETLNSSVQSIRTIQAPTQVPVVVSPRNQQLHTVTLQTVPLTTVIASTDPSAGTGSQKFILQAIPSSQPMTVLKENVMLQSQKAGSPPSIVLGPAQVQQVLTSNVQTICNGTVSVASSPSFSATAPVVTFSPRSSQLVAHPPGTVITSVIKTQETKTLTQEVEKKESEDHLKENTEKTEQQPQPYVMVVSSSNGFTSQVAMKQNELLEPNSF
# Sequence of ETV5 (P41161 whole entry): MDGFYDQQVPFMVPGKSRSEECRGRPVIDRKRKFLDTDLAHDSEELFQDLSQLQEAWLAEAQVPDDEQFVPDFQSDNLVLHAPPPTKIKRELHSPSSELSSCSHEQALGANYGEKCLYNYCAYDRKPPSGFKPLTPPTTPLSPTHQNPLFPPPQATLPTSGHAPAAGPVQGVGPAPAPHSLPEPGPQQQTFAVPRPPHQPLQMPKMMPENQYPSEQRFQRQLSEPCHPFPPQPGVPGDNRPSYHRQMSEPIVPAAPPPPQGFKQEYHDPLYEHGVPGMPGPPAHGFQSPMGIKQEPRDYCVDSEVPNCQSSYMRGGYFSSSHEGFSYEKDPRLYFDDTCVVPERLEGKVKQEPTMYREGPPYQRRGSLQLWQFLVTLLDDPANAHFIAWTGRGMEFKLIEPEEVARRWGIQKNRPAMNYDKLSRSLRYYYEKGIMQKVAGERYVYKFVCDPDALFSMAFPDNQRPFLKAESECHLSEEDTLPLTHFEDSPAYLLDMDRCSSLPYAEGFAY
sequence,measurement,setting,value
ACCGAT,binding signal,FLI1,"1.14 fold enrichment (6-mer frequency, TF over GST control)"
same,binding signal,ELK1,"1.12 fold enrichment (6-mer frequency, TF over GST control)"
same,binding signal,GABPA,"1.2 fold enrichment (6-mer frequency, TF over GST control)"
same,binding signal,ERG,"1.07 fold enrichment (6-mer frequency, TF over GST control)"
same,binding signal,ELF1,"1.17 fold enrichment (6-mer frequency, TF over GST control)"
same,binding signal,EHF,"1.16 fold enrichment (6-mer frequency, TF over GST control)"
same,binding signal,SPI1,"1.1 fold enrichment (6-mer frequency, TF over GST control)"
same,binding signal,SPIB,"1.13 fold enrichment (6-mer frequency, TF over GST control)"
same,binding signal,ELK3,"1.04 fold enrichment (6-mer frequency, TF over GST control)"
same,binding signal,FEV,"1.06 fold enrichment (6-mer frequency, TF over GST control)"
same,binding signal,ETV5,"1.08 fold enrichment (6-mer frequency, TF over GST control)"
same,binding signal,HSF1,"1.14 fold enrichment (6-mer frequency, TF over GST control)"
same,binding signal,SPIC,"1.33 fold enrichment (6-mer frequency, TF over GST control)"
same,binding signal,ELF4,"1.24 fold enrichment (6-mer frequency, TF over GST control)"
same,binding signal,ELK4,"1.15 fold enrichment (6-mer frequency, TF over GST control)"
same,binding signal,ETV2,"1.19 fold enrichment (6-mer frequency, TF over GST control)"
same,binding signal,ELF3,"1.22 fold enrichment (6-mer frequency, TF over GST control)"
same,binding signal,CRX,"1.24 fold enrichment (6-mer frequency, TF over GST control)"
same,binding signal,ETV1,"1.12 fold enrichment (6-mer frequency, TF over GST control)"
